From PubChem BioAssay (NCATS) come the findings set out here.

Molecules are shown by their SMILES. A number with no mark means an inactive call. Inconclusive results are not listed. Calls of active or inactive are those of the source. Calls follow the shape of the dose curve; as a rule, active = well fitted curve in the direction sought with a large enough effect; inconclusive = small, poorly fitted or top-dose-only effect, or another doubt; inactive = no such curve, though single readings can be large; an effect the other way counts as inactive or inconclusive.

Assay [1] concerns the target Glutathione peroxidase 1 (Homo sapiens) (UniProt P07203). Put plainly: Primary qHTS Assay for Inhibitors of Recombinant Selenoprotein Glutathione Peroxidase 1 (GPX1) (AID 1845191). Also: nearly all actives have a fitted effect of over 65% in size. Also: potency is read from the fitted curve at half-maximal effect. As to activity, negative = inhibition: % is scaled to controls: 0 for no effect and ±100 for the full control effect. In a few lines:
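Recombinant GPX1 (10 nM final) was preincubated with compound for 30 min at room temperature, then reacted with 1 mM GSH, 0.5 mM CHP, 0.5 mM NADPH and 100 nM glutathione reductase; NADPH fluorescence (340/450 nm) was read at 0 and 15 min.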
(qHTS replaces the single test concentration by a dilution series.)

Assay [2] addresses Luciferin 4-monooxygenase (Photinus pyralis) (UniProt P08659). Put plainly: Primary firefly luciferase (FLuc) qHTS assay for identification of artifact compounds. (AID 1845220). Also: nearly all actives have a fitted effect of over 60% in size. Also: potency is read from the fitted curve at half-maximal effect.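 As to activity change, negative = inhibition: series mostly up to about 54 µM; plate controls were DMSO vehicle for no effect and no enzyme for full effect.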 In a few lines:
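Reaction readout was CCD-imaged luminescence, taken 5 min after adding 10 nM purified firefly enzyme to compound-treated wells holding 10 uM luciferin and ATP in pH 7.6 buffer.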

Assay [3] in a line: Primary fluorescence-based thiol-reactive (MSTI) qHTS assay for identification of artifact compounds. (AID 1845221). Also: nearly all actives have a fitted effect of over 65% in size. Also: potency is read from the fitted curve at half-maximal effect.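 As to activity change, negative = thiol reactive: series mostly up to about 54 µM; thiol-reactive compounds lower the probe fluorescence signal.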 In a few lines: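 One-hour, room-temperature, dark incubation of compound with 4 uM MSTI in PBS (pH 7.4, 2% DMSO) precedes a fluorescence read at 525 nm excitation, 598 nm emission; Hill-equation fitting yields concentration-response values.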
Assay [4] relates to Nanoluciferase (engineered Oplophorus gracilirostris luciferase). Put plainly: Primary Nanoluciferase (NLuc) qHTS assay for identification of artifact compounds. (AID 1845222). Also: potency is read from the fitted curve at half-maximal effect.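 As to activity, negative = inhibition: NLuc secreted into diluted conditioned medium of S16 cells; series mostly up to about 54 µM; 0% = DMSO and -100% = no enzyme.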 In a few lines:
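Concentration-response data were obtained by luminescence after 5 min with Nano-Glo substrate at 1:100. The enzyme was diluted S16 NLuc-expressing cell medium, preincubated with compound for 15 min at RT. Curves were fitted with a 4-parameter Hill model.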

Assay [5] is described as follows: Primary redox qHTS assay for identification of artifact compounds. (AID 1845223).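 Also: 0% = DMSO and 100% = reference compound.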 In a few lines:
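Amplex Red (25 uM) and HRP (250 mU/mL) in HBSS, with compounds for 15 min, then 250 uM DTT for 30 min, room temperature, dark. Fluorescence 525/598 nm read; normalized to DMSO and 10 uM DA3003; Hill fit.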

The target of assay [6] is Phospholipid hydroperoxide glutathione peroxidase GPX4 (Homo sapiens) (UniProt P36969). Put plainly: Primary qHTS Assay for Inhibitors of Recombinant Selenoprotein Glutathione Peroxidase 4 (GPX4) (AID 1845192). Also: nearly all actives have a fitted effect of over 65% in size. Also: potency is read from the fitted curve at half-maximal effect. As to activity change, negative = inhibition: series mostly up to about 50 µM; % is scaled to controls: 0 for no effect and ±100 for the full control effect. In a few lines: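 GR-coupled readout: 100 nM GR, 1 mM GSH, 0.5 mM NADPH; NADPH fluorescence (ex 340/em 450 nm) read at t=0 and after 15 min RT. GPX4 200 nM, preincubated 30 min with compound; substrate 0.5 mM CHP.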
Sequence of Phospholipid hydroperoxide glutathione peroxidase GPX4 (Homo sapiens) (P36969 whole entry, looked up): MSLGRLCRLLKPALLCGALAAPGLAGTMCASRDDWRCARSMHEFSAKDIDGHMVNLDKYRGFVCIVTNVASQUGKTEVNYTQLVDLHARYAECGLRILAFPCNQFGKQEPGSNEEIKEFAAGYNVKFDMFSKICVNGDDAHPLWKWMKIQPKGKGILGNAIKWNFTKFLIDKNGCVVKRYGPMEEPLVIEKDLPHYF

Sequence of Glutathione peroxidase 1 (Homo sapiens) (P07203 whole entry, looked up): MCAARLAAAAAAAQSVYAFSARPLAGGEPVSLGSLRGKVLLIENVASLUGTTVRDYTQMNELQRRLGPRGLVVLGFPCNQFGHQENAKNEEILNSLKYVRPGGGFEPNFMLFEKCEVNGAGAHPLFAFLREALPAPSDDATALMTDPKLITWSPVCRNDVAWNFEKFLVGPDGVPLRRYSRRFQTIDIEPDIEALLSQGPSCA

`C=C1CC23CC1(O)CCC2C1=CC2OC(=O)C(C)(C2O)C1C3C(=O)O` (stereo not given): the Potency entry in assay [1], in assay [2], in assay [3], in assay [4] and in assay [5] was “inactive” in each case.

Regarding `COC(=O)[C@@]1(C)CC[C@]2(C(=O)O[C@@H]3O[C@H](CO)[C@@H](O)[C@H](O)[C@H]3O)CC[C@]3(C)C(=CCC4[C@@]5(C)CC[C@H](O[C@@H]6O[C@H](C(=O)O)[C@@H](O)[C@H](O)[C@H]6O)C(C)(C)C5CC[C@]43C)[C@@H]2C1` (stereo not given in full), in assay [1], the Potency entry was “inactive”. The activity change, negative = inhibition in assay [2] is -8.19% [at 11.6 µM]. For the same molecule, the activity change, negative = thiol reactive in assay [3] is 77.9% [at 11.5 µM]. The activity, negative = inhibition in assay [4] was -2.3% [at 11.6 µM].

On to `CC(C)CC(=O)OC[C@H]1O[C@@](COC(=O)CC(C)C)(O[C@H]2O[C@H](CO)[C@@H](O)[C@H](O)[C@H]2OC(=O)CC(C)C)[C@@H](OC(=O)CC(C)C)[C@@H]1O`, for which the Potency result in assay [1], in assay [6], in assay [4] and in assay [5] was “inactive” each time.

For `COC1=CC(=O)O[C@@H](/C=C/c2ccccc2)[C@@H]1O`, the Potency entry in assay [1], in assay [2], in assay [3], in assay [4] and in assay [5] was “inactive” throughout.

As to `C#C[C@]1(O)CC[C@H]2[C@@H]3CCC4=C/C(=N/O)CC[C@@H]4[C@H]3CC[C@@]21CC`, the Potency entry in assay [1], in assay [2], in assay [3], in assay [4] and in assay [5] was “inactive” each time.

`COC1CC(=O)C23C(=O)NC(CC(C)C)C2C(C)C(C)=CC3/C=C(\C)CCC1O` (stereo not given): the Potency entry in assay [1], in assay [2], in assay [3], in assay [4] and in assay [5] was “inactive” each time.

As for `NC(=O)c1ccc(OCC2NC(=O)C3CCCN3C2=O)cc1` (stereo not given), the Potency result in assay [1], in assay [6], in assay [4] and in assay [5] was “inactive” in each case.

As for `CC/C=C\C[C@H]1C(=O)C=C[C@@H]1CCCCCCCC(=O)O`, the Potency entry in assay [1], in assay [2], in assay [3] and in assay [4] was “inactive” throughout.

`O=C(O)c1cc(=O)c2c3nc4ccccc4oc-3cc(=O)c2[nH]1`: the Potency in assay [6] was 7.94 µM (active).

Take `COC1C=C([C@@H]2CC=C3[C@@]4(C)C(CC[C@]32C)[C@@]2(C)C=CC(=O)C(C)(C)C2C[C@H]4OC(C)=O)C(=O)O1` (stereo not given in full): the Potency entry in assay [6], in assay [2], in assay [3], in assay [4] and in assay [5] was “inactive” in each case.

In the case of `CCOc1c2c(c(OCC)c3ccccc13)C(=O)N(c1ccc(CC(=O)NS(=O)(=O)c3ccccc3)cc1)C2`, the Potency entry in assay [6], in assay [2] and in assay [3] was “inactive” in each case. For the same molecule, the Potency in assay [4] was 12 µM (active).

As to `COC(=O)[C@@H]1C2CC3c4[nH]c5ccccc5c4CCN3CC2CC[C@@H]1O` (stereo not given in full), the Potency entry in assay [6], in assay [2], in assay [3], in assay [4] and in assay [5] was “inactive” in each case.

For the molecule `CC1(C)CCCC2(C)C(CO)C3CCC2C31` (stereo not given), the Potency result in assay [1], in assay [2], in assay [4] and in assay [5] was “inactive” in each case.

Consider `C[C@@H]1O[C@@H](O[C@@H]2[C@@H](O)[C@H](O[C@@H]3[C@@H](O)[C@@H](O)[C@H](O[C@H]4[C@H](OC(=O)[C@]56CCC(C)(C)C[C@H]5C5=CCC7[C@@]8(C)C[C@H](O)[C@H](O[C@@H]9O[C@@H](C)[C@H](O)[C@@H](O)[C@H]9O)[C@@](C)(CO)C8CC[C@@]7(C)[C@]5(C)C[C@H]6O)O[C@H](C)[C@H](O)[C@@H]4O)O[C@H]3C)OC[C@H]2O)[C@H](O)[C@H](O)[C@H]1O` (stereo not given in full), for which the outcome in assay [1] was “inactive [at 9.52 µM]”. In assay [3], the activity change, negative = thiol reactive was 292% [at 11.5 µM]. In assay [4], the activity, negative = inhibition was 4.95% [at 11.6 µM]. The redox activity (% of DA3003) in assay [5] was 10.9% [at 11.5 µM].

Turning to `CCC[C@@H]1C[C@@H](C(=O)N[C@H](C(C)Cl)[C@H]2O[C@H](SC)[C@H](O)[C@@H](O)[C@H]2O)N(C)C1` (stereo not given in full), the Potency entry in assay [6], in assay [2], in assay [3], in assay [4] and in assay [5] was “inactive” throughout.

Regarding `CCC[C@@H]1C[C@@H](C(=O)N[C@@H]([C@H]2O[C@H](SC)[C@H](O)[C@@H](O)[C@@H]2O)[C@@H](C)O)N(C)C1`, the Potency entry in assay [6], in assay [3], in assay [4] and in assay [5] was “inactive” in each case.

As for `C#Cc1cnc2[nH]c(=O)n(C(CC)CC)c2n1`, in assay [6], the Potency was 18 µM (active). Moreover, the Potency result in assay [2], in assay [4] and in assay [5] was “inactive” in each case.

`c1ccc(Nc2nc3c(s2)CCCc2[nH]ncc2-3)nc1`: the Potency entry in assay [6], in assay [4] and in assay [5] was “inactive” in each case. The Potency in assay [2] was 8.49 µM (active); in assay [3] it was 1.5 µM (active).

In the case of `NCc1c[nH]c(=S)n1C1CCc2c(F)cc(F)cc2C1` (stereo not given), the Potency in assay [1] was 22.7 µM (active). Also, the Potency result in assay [2], in assay [4] and in assay [5] was “inactive” each time.

For the molecule `CCOC(=O)[C@H](CCc1ccccc1)N[C@@H](C)C(=O)N1C2CCCCC2C[C@H]1C(=O)O` (stereo not given in full), the Potency entry in assay [6], in assay [2] and in assay [4] was “inactive” throughout.

In the case of `O=C1CSC2(CCN(CCCN3c4ccccc4Sc4ccc(Cl)cc43)CC2)N1`, the Potency entry in assay [6] is “inactive”.

For the molecule `Cc1nnc(C(C)C)n1C1CC2CCC(C1)N2CCC(NC(=O)C1CCC(F)(F)CC1)c1ccccc1` (stereo not given), the Potency result in assay [6], in assay [2], in assay [3], in assay [4] and in assay [5] was “inactive” throughout.
